Laboratory results from PubChem BioAssay (EPA / NIEHS).
“And” between values parts separate entries of the source, which are not always exact repeats. Equal values may be shown once. Inconclusive results are not listed. A structure can be active in one record and inactive in another. The source made the active and inactive calls. How the source made its calls, unless noted: active means hit-call score of the fitted dose curve at least 0.9, where 1 is the maximum; inactive means score below 0.9.

Experiments:
[1] = molecular target: human RAR-related Orphan Receptor beta (RORb), RORB (gene 6096) (UniProt Q92753); assay: ATG_RORb_TRANS: Attagene TRANS-FACTORIAL HepG2 Assay for human RAR-related Orphan Receptor beta (RORb) (AID 2283010; active means hit-call score of the fitted dose curve at least 0.9, where 1 is the maximum)
Summary of the method: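 HepG2, transient MRTU transfection (GAL4-UAS reporters, exogenous NR-Gal4 chimeras); 24 h compound exposure; total RNA → RT-PCR → 6-FAM primer extension → HpaI digest → CE fluorescence. Positive direction vs DMSO baseline.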

[2] = molecular target: human RAR-related Orphan Receptor gamma (RORg), RORC (gene 6097) (UniProt P51449); assay: ATG_RORg_TRANS: Attagene TRANS-FACTORIAL HepG2 Assay for human RAR-related Orphan Receptor gamma (RORg) (AID 2283011; active means hit-call score of the fitted dose curve at least 0.9, where 1 is the maximum)
Summary of the method: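 Reporter transcripts from a transfected RORg-GAL4 chimera in HepG2 cells were quantified 24 h after dosing by RT-PCR, 6-FAM labelling, HpaI digestion and capillary electrophoresis; increases over DMSO baseline were fitted.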

[3] = molecular target: human Thyroid Receptor alpha (THRa1), THRA (gene 7067) (UniProt P10827); assay: ATG_THRa1_TRANS: Attagene TRANS-FACTORIAL HepG2 Assay for human Thyroid Receptor alpha (THRa1) (AID 2283014; active means hit-call score of the fitted dose curve at least 0.9, where 1 is the maximum)
Summary of the method: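 Transcripts from GAL4-UAS-driven reporters, measured after 24 h compound exposure by RT-PCR plus capillary electrophoresis of 6-FAM-labeled fragments, were fitted for gain of signal relative to DMSO. Cells: transiently transfected HepG2 expressing NR-Gal4 chimeras.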

[4] = molecular target: Retinoic acid receptor RXR-alpha (Homo sapiens) (UniProt P19793); assay: ATG_RXRa_TRANS: Attagene TRANS-FACTORIAL HepG2 Assay for human Retinoid X Receptor alpha (RXRa) (AID 2283012; active means hit-call score of the fitted dose curve at least 0.9, where 1 is the maximum)
Summary of the method: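 Read-out: fluorescent reporter-transcript fragments quantified by capillary electrophoresis after RT-PCR. Transiently transfected HepG2 cells carrying GAL4-UAS reporters and NR-GAL4 chimeras were exposed to chemical for 24 h; activity scored as increase over DMSO.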

[5] = molecular target: human Retinoid X Receptor beta (RXRb), RXRB (gene 6257) (UniProt P28702); assay: ATG_RXRb_TRANS: Attagene TRANS-FACTORIAL HepG2 Assay for human Retinoid X Receptor beta (RXRb) (AID 2283013; active means hit-call score of the fitted dose curve at least 0.9, where 1 is the maximum)
Summary of the method: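 Read-out: reporter mRNA induction via RT-PCR plus capillary electrophoresis fluorescence, analysed as signal increase relative to DMSO. Cells were human HepG2, transiently transfected with GAL4-UAS reporter constructs and chimeric receptor-Gal4 fusions, dosed for 24 h.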

[6] = read-out: E-selectin (Homo sapiens) (UniProt P16581); assay: BSK_3C_Eselectin: BioMAP Diversity Plus: 3C Assay for Eselectin Biomarker Activity (AID 2283015); conditions: primary human endothelial cells (HUVEC); actives raise or lower the signal;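 further: cell surface E-selectin protein quantified by ELISA 24 h after dosing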
Summary of the method: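 E-selectin ELISA readout, fitted bidirectionally relative to DMSO, taken 24 h post-dosing in HUVEC cultures of the 3C system. Overt cytotoxicity tracked with sulforhodamine B staining of parallel wells.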

[7] = read-out: Interleukin-1 alpha (IL1a), IL1A (gene 3552); assay: BSK_BE3C_IL1a: BioMAP Diversity Plus: BE3C Assay for Interleukin-1 alpha (IL1a) Biomarker Activity (AID 2283016); conditions: primary human bronchial epithelial cells; actives raise or lower the signal
Summary of the method: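 ELISA read-out of IL-1a from human lung bronchial epithelial primary cells, 24 h post-dose. Gain or loss of signal fitted relative to DMSO negative control.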

[8] = read-out: Monocyte Chemoattractant Protein-1 (MCP1), CCL2 (gene 6347); assay: BSK_3C_MCP1: BioMAP Diversity Plus: 3C Assay for Monocyte Chemoattractant Protein-1 (MCP1) Biomarker Activity (AID 2283017); conditions: primary human endothelial cells (HUVEC); actives raise or lower the signal
Summary of the method: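 MCP-1 was measured by ELISA 24 h after dosing in primary HUVEC 3C cultures and fitted in both directions relative to DMSO; cytotoxicity was checked by SRB total-protein staining in parallel wells.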

[9] = read-out: Monocyte Chemoattractant Protein-1 (MCP1), CCL2 (gene 6347); assay: BSK_4H_MCP1: BioMAP Diversity Plus: 4H Assay for Monocyte Chemoattractant Protein-1 (MCP1) Biomarker Activity (AID 2283018); conditions: primary human endothelial cells (HUVEC); actives raise or lower the signal
Summary of the method: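 HUVEC primary cells, 24 h post-dose, MCP-1 by ELISA. Gain or loss of signal fitted bidirectionally vs DMSO baseline. Cytotoxicity: SRB stain (0.1% after 10% TCA fixation), read 560 nm, parallel cultures.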

[10] = read-out: Human Leukocyte Antigen - DR isotype (HLADR), HLA-DRA (gene 3122); assay: BSK_3C_HLADR: BioMAP Diversity Plus: 3C Assay for Human Leukocyte Antigen - DR isotype (HLADR) Biomarker Activity (AID 2283019); conditions: primary human endothelial cells (HUVEC); actives raise or lower the signal
Summary of the method: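 Bidirectional fitting against DMSO was applied to the HLA-DR ELISA signal from human umbilical vein endothelial cells, 24 h post-dose. Cytotoxicity came from parallel SRB total-protein staining; 3C proliferation was counted by SRB at 48 h.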

Measured: AC50

human Retinoid X Receptor beta (RXRb), RXRB (gene 6257), sequence (P28702 whole entry, looked up, the tested form may be a part): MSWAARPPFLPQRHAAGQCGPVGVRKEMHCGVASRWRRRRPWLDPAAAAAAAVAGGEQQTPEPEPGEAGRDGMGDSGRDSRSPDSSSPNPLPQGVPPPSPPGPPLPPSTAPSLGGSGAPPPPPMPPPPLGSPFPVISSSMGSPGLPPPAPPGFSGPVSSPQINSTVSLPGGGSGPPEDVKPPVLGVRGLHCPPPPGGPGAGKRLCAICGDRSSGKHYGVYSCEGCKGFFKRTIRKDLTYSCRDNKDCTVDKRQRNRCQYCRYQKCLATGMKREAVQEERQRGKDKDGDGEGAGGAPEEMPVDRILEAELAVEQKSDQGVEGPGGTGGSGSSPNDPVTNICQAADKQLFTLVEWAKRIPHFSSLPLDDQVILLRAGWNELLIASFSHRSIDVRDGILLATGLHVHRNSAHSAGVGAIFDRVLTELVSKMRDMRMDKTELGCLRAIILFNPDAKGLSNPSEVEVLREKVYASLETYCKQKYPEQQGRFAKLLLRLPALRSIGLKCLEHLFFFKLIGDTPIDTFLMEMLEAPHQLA
Retinoic acid receptor RXR-alpha (Homo sapiens), sequence (P19793 whole entry, looked up, the tested form may be a part): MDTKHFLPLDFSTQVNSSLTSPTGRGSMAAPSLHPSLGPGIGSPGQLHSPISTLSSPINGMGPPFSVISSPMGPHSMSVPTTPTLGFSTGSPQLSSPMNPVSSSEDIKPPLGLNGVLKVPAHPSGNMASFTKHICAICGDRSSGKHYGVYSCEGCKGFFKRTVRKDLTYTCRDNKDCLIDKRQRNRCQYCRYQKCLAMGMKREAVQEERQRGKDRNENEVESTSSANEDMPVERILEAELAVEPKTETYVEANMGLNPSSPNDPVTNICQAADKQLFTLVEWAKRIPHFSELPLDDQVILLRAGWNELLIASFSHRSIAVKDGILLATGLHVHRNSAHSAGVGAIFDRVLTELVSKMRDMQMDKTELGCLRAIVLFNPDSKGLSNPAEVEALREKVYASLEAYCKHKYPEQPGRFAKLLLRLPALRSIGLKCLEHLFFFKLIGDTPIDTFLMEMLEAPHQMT
human Thyroid Receptor alpha (THRa1), THRA (gene 7067), sequence (P10827 whole entry, looked up, the tested form may be a part): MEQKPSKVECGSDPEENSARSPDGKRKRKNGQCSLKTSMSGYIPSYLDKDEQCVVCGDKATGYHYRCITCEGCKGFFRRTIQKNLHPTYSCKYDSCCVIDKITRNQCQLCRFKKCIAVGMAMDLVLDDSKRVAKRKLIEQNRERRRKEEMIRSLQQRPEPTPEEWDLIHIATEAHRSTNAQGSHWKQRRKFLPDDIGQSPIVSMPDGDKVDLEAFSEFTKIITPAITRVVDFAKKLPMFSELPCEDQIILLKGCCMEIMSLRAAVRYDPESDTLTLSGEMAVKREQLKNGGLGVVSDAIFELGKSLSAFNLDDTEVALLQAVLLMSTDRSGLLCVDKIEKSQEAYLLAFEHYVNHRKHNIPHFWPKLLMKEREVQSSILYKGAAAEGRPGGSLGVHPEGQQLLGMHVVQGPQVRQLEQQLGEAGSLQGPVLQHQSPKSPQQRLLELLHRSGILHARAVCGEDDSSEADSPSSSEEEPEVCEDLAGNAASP
human RAR-related Orphan Receptor beta (RORb), RORB (gene 6096), sequence (Q92753 whole entry, looked up, the tested form may be a part): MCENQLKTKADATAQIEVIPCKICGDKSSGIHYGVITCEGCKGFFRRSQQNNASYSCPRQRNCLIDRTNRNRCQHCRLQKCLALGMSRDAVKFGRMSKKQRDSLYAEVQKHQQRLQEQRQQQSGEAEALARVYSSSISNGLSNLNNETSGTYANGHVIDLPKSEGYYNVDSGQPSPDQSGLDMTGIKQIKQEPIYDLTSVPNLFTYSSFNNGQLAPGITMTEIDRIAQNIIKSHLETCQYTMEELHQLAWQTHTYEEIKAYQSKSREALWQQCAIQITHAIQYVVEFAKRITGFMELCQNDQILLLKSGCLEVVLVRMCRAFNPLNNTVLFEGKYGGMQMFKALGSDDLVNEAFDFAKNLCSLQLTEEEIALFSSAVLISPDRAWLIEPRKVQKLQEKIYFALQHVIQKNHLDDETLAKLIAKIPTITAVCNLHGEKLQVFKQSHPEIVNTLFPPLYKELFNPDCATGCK
human RAR-related Orphan Receptor gamma (RORg), RORC (gene 6097), sequence (P51449 whole entry, looked up, the tested form may be a part): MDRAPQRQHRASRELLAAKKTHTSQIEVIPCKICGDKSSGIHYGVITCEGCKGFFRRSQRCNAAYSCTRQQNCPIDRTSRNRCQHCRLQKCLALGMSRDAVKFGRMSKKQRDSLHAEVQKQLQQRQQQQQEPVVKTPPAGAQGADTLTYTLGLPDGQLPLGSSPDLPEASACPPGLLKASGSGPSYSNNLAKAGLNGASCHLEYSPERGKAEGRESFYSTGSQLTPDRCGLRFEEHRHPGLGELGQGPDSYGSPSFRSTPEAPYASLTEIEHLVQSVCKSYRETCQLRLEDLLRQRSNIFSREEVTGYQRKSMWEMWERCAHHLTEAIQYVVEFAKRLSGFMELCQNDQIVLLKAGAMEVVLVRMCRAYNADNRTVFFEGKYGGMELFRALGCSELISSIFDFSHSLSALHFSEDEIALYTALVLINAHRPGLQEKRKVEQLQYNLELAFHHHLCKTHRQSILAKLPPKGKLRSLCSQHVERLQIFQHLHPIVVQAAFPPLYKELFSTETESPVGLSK
E-selectin (Homo sapiens), sequence (P16581 whole entry, looked up): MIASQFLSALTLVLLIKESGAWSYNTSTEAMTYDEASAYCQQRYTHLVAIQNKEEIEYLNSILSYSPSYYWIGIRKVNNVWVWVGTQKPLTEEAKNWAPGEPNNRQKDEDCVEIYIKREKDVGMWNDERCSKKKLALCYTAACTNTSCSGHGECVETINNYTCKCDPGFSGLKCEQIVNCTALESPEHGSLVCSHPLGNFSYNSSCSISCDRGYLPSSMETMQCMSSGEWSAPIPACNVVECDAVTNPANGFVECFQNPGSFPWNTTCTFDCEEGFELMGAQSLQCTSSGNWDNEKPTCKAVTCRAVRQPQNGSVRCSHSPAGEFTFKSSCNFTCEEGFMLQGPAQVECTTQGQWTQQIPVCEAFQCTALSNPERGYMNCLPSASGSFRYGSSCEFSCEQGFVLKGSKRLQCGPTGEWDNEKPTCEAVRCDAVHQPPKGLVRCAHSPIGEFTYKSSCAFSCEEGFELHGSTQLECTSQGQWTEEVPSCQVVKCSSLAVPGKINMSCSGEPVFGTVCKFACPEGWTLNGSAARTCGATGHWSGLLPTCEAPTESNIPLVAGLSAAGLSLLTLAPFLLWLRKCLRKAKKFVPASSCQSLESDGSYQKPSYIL

CCOC(=O)c1ccccc1N
inactive: [1] | [2] | [3]

COC(=O)C(F)(F)C(F)(F)OC(F)(C(F)(F)F)C(F)(F)OC(F)=C(F)F (stereo not drawn)
active: [5] 31.8 µM and 41.3 µM and 28.2 µM
inactive: all other assays above

C=C(C)C(=O)OCC1CO1 (stereo not drawn)
inactive: [1]

CCOP(=S)(S)OCC
inactive: [1] | [6] | [7] | [8] | [9] | [10]

O=C(O)C1C(C(=O)O)C2(Cl)C(Cl)=C(Cl)C1(Cl)C2(Cl)Cl (stereo not drawn)
inactive: [1] | [3] | [7] | [8] | [9] | [10]

CC(C)CBr
inactive: [1] | [3]

O=C(O)C(F)(OC(F)(F)C(F)(F)C(F)(F)F)C(F)(F)F (stereo not drawn)
inactive: [1] | [2] | [4] | [5] | [3] | [7] | [8] | [9] | [10]
active: [8] 49300 nM

O=[N+]([O-])c1ccc(Cl)c(Cl)c1
not listed: [2]
inactive: all other assays above

N#Cc1c(-c2ccc(Cl)cc2)[nH]c(C(F)(F)F)c1Br
active: [7] 7110 nM | [8] 169 nM | [9] 140 nM | [10] 324 nM
not listed: [2]
inactive: all other assays above

O=C(O)C=CC(F)(C(F)(F)F)C(F)(F)F
not listed: [2] | [5] | [6]
inactive: all other assays above

CC(C)(C)OOC(C)(C)C
not listed: [2] | [5]
inactive: all other assays above

Cc1cccc(N)c1
not listed: [4] | [5] | [6]
inactive: all other assays above

ClC(Cl)c1ccccc1
inactive: all assays above
